# Experimental data: ChEMBL document CHEMBL3988442, “University of Dundee, Small-Polar-MMV Screening Library” (2021)
# Entries with a potency or affinity are not part of this list.
# Target: T1, Ubiquitin-activating enzyme e1, putative (Leishmania donovani (strain BPK282A1)) (UniProt E9BSI1)
# T1 sequence (whole entry): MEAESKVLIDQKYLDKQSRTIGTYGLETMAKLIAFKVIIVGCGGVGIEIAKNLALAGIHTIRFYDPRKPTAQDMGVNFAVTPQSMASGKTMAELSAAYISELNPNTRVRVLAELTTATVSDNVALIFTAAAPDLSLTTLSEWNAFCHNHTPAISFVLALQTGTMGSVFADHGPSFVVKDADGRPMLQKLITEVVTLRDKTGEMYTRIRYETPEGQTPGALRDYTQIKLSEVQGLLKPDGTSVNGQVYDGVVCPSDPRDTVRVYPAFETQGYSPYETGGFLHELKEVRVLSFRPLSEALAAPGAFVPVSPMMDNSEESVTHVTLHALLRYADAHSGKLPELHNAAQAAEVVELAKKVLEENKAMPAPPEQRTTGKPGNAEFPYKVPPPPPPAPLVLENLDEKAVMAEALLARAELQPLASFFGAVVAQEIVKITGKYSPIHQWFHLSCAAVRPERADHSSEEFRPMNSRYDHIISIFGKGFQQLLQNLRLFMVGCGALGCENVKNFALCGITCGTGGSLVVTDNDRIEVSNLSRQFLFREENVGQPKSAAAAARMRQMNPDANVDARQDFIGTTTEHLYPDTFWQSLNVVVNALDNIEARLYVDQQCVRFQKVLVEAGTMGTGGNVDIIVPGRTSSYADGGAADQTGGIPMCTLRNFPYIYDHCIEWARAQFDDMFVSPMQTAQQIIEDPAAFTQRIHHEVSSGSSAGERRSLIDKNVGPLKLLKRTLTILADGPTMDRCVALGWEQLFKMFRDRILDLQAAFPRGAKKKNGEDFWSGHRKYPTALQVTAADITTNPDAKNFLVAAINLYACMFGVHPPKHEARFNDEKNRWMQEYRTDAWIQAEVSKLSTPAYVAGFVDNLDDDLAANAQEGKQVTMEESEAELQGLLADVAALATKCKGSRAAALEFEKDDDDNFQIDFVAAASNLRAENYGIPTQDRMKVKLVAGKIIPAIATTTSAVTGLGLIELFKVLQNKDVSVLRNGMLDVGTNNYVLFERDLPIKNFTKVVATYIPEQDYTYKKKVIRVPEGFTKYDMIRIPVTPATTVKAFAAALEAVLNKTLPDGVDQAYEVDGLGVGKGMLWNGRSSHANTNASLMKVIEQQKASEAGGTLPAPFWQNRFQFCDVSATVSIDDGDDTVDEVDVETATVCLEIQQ
# Assay: Leishmania donovani Ubiquitin Activating Enzyme (LdE1)
# Type: functional
# Design: scale not given: direction of the effect not stated beside the values
# Settings: 30 µM
row,Compound,Percent Effect [%]
1,O=C(C(CNCc1ccsc1)c1ccccc1)N1CCOCC1 (stereo not given),5.2
2,O=C(CCOc1cccc(F)c1)N1CCCC(n2cncn2)C1 (stereo not given),1.27
3,Cc1nc(C)n(CC2CCCCN2CCCS(=O)(=O)N(C)C)n1 (stereo not given),16.2
4,CCOC(C)c1nc(CN2CCNCC2)cs1 (stereo not given),-8.11
5,CC1CCCN(CCNC(=O)c2cncnc2C(C)C)C1 (stereo not given),6.94
6,CC(C)NC(=O)c1sccc1N(C)S(=O)(=O)c1ccc(Cl)cc1,7.89
7,Cc1cc(C)n(C2CCCN(C(=O)c3cnc4onc(C)c4c3)C2)n1 (stereo not given),5.2
8,O=C(CCc1nc2cccnc2[nH]1)NCc1cccnc1,25.3
9,CSCCC(=O)N1CCCC1c1ccsc1 (stereo not given),9.72
10,COc1c(C)cnc(CSc2nnc(C)s2)c1C,5.33
11,CCOc1cc(C)nc(N2CCN(C(=O)c3ccc[nH]3)CC2)n1,2.7
12,CC(C)NC(=O)N1CCC(n2ccc(C(F)(F)F)n2)CC1,5.48
13,CC(C)c1nnc2n1CCN(CCCS(=O)(=O)c1ccccc1)C2,7.79
14,Cc1cnn(CC2CN(Cc3nnc(C4CC4)o3)CCO2)c1 (stereo not given),5.41
15,CC(NC(=O)NCCCNS(C)(=O)=O)c1ccncc1 (stereo not given),6.33
16,CS(=O)(=O)CCC(=O)NC1(c2cccc(Br)c2)CC1,13.5
17,Cc1cc(CN2CCN(C(=O)c3sccc3C(C)C)CC2)no1,2.6
18,CC(=O)Nc1ccc(-n2ccc3nc(N4CCCC4)ncc3c2=O)cc1,-9.33
19,Cc1nc(C)n(CC2CCCN2CCc2cccs2)n1 (stereo not given),15.8
20,Cc1nn(C)c(C)c1C1CCCN1C(=O)c1ccc(CN(C)C)cc1 (stereo not given),21.6
